{
  "source": "PubChem BioAssay (Tox21)",
  "note": "Calls of active or inactive are those of the source. The call rests on the fitted dose curve; in most records, active means well fitted curve in the direction sought with a large enough effect in the repeat runs; inconclusive means weak or mixed curves; inactive means flat fitted curve, though single readings scatter. On the % scale 0 is the no-effect control and ±100 the full control effect.",
  "data": [
    {"test": "qHTS assay to test for compound auto fluorescence at 460 nm (blue) in HEK293 cells (AID 720678)", "settings": "blue autofluorescence 405/460 nm; series mostly up to 91.3 µM; fluorescence, % of triamterene: at the top concentration", "source_text": "National Center for Advancing Translational Sciences [NCATS]\nNIH Chemical Genomics Center [NCGC]\nU.S. Environmental Protection Agency [EPA]\nNational Institutes of Environmental Health Sciences [NIEHS]\nNational Toxicology Program [NTP]\nU.S. Food and Drug Administration [FDA]\nCompound auto fluorescence often interferes with screening of the compound library against various biological targets and signaling pathways. Some of these compounds may have fluorophoric properties. Such properties may interfere with the assay outputs resulting in false positives and/or negatives. To decrease such complications and ensure the compound activities are relevant in terms of biological response, the Tox21 10K compound library was screened for auto fluorescence.\nFrom the fluorophores used as reporter signals in our screening assays, the auto fluorescence equivalencies of compounds against three fluorophores have been evaluated: Triamterene, Fluorescein and Rose Bengal sodium for blue, green and red fluorescence, respectively. The fluorescence intensities were measured using Excitation/Emission wavelengths at 405/460nm, 485/535nm and 540/590nm for blue, green and red labels, respectively. This assay includes the blue fluorescence data.\nTox21 Assay Protocol Summary:\n2,000 HEK293 cells in 5 uL of culture medium containing 10% dialyzed FBS per well were dispensed into black wall/clear bottom 1536-well plates using a Multidrop Combi Dispenser (Thermo Scientific). The assay plates were incubated for 4-5 hr at 37C to allow cell attachment to the well bottom, followed by the transfer of 23 nL compound or DMSO vehicle by a pintool work station (Kalypsys, San Diego, CA). After the assay plates were incubated overnight at 37C and 5% CO2, fluorescence intensities in the assay plates were measured by an Envision (PerkinElmer, Shelton, CT) plate reader using three labels for measuring blue, green and red fluorescence at […] 460, 535 and 590nm respectively.", "values": [
      {"smiles": "CN1[C@@H]2CC[C@H]1CC(OC(=O)C(CO)c1ccccc1)C2", "note": "(stereo not given in full)", "Potency": "inactive"},
      {"smiles": "CCN(CC)CCCN(c1ccccc1)C1Cc2ccccc2C1", "fluorescence, % of triamterene": "-0.0299% [at 46 µM] (inactive)"},
      {"smiles": "CC1CCCNC1", "note": "(stereo not given)", "fluorescence, % of triamterene": "-0.137% (inactive)"},
      {"smiles": "CN(C)CCCN1c2ccccc2Sc2ccc(C(F)(F)F)cc21", "fluorescence, % of triamterene": "-0.0112% [at 46 µM] (inactive)"},
      {"smiles": "Cc1cc(Nc2ccc(O)cc2)ccc1N", "fluorescence, % of triamterene": "-0.085% (inactive)"},
      {"smiles": "Cn1cnc2ncnc(N)c21", "fluorescence, % of triamterene": "-0.0024% [at 46 µM] (inactive)"},
      {"smiles": "COC(=O)C1=C(C)NC(C)=C(C(=O)OCCCN2CCC(c3ccccc3)(c3ccccc3)CC2)C1c1cccc([N+](=O)[O-])c1", "note": "(stereo not given)", "fluorescence, % of triamterene": "-0.0892% [at 46 µM] (inactive)"},
      {"smiles": "NC(=O)C(=O)N/N=C/c1ccc([N+](=O)[O-])o1", "fluorescence, % of triamterene": "0.265% [at 46 µM] (inactive)"},
      {"smiles": "CCCCCCCCCCCCCOP(=O)(O)O", "fluorescence, % of triamterene": "0.0985% (inactive)"},
      {"smiles": "CC(=O)Oc1ccc(C2(c3ccc(OC(C)=O)cc3)C(=O)Nc3ccccc32)cc1", "Potency": "inactive"},
      {"smiles": "Clc1ccccc1CN1CCc2sccc2C1", "fluorescence, % of triamterene": "-0.251% [at 46 µM] (inactive)"},
      {"smiles": "CC1(C)C(=O)N(Br)C(=O)N1Br", "fluorescence, % of triamterene": "-0.024% (inactive)"},
      {"smiles": "[O]=[Zr]", "fluorescence, % of triamterene": "-0.0464% (inactive)"},
      {"smiles": "COC(=O)NCCC[Si](OC)(OC)OC", "fluorescence, % of triamterene": "0.0491% (inactive)"},
      {"smiles": "O=C1NC2CCCCN2C12CCN(CCCN1c3ccccc3CCc3ccc(Cl)cc31)CC2", "note": "(stereo not given)", "fluorescence, % of triamterene": "-0.0014% [at 46 µM] (inactive)"},
      {"smiles": "c1cc(OCC2CO2)cc(OCC2CO2)c1", "note": "(stereo not given)", "fluorescence, % of triamterene": "0.0627% (inactive)"},
      {"smiles": "SCCCCCCCCS", "fluorescence, % of triamterene": "-0.0302% (inactive)"},
      {"smiles": "Cc1c(C)n(Cc2ccccc2)c2ccc(C(=O)OCCN(C)C)cc12", "fluorescence, % of triamterene": "-0.212% [at 46 µM] (inactive)"},
      {"smiles": "CC(NCCC(c1ccccc1)c1ccccc1)c1ccccc1", "note": "(stereo not given)", "fluorescence, % of triamterene": "0.186% [at 46 µM] (inactive)"},
      {"smiles": "CC(C)(C)c1cc(/C=C2\\SC(=N)NC2=O)cc(C(C)(C)C)c1O", "fluorescence, % of triamterene": "0.477% (inactive)"},
      {"smiles": "O=C(O)CCCCCCC(=O)O", "fluorescence, % of triamterene": "-0.008% (inactive)"},
      {"smiles": "CCCCCCCCCCCC(=O)N(CC)CC", "fluorescence, % of triamterene": "0.222% (inactive)"},
      {"smiles": "CN1[C@@H]2CC[C@@H]1CC(OC(=O)C(CO)c1ccccc1)C2", "note": "(stereo not given in full)", "fluorescence, % of triamterene": "0.0534% [at 46 µM] (inactive)"},
      {"smiles": "Cc1cn[nH]c1", "fluorescence, % of triamterene": "-0.0498% [at 46 µM] (inactive)"},
      {"smiles": "Brc1ccccc1-c1ccccc1", "fluorescence, % of triamterene": "-0.325% (inactive)"},
      {"smiles": "CCCCCCCCCCCCCCCC", "fluorescence, % of triamterene": "-0.33% (inactive)"},
      {"smiles": "NC1(c2ccc(-c3nc4ccn5c(=O)[nH]nc5c4cc3-c3ccccc3)cc2)CCC1", "fluorescence, % of triamterene": "2.45% [at 46 µM] (inactive)"},
      {"smiles": "NCCCC(O)(P(=O)(O)O)P(=O)(O)O", "fluorescence, % of triamterene": "-0.142% [at 46 µM] (inactive)"},
      {"smiles": "CC(C)N=C(N)/N=C(\\N)Nc1ccc(Cl)cc1", "fluorescence, % of triamterene": "-0.225% [at 18.6 µM] (inactive)"},
      {"smiles": "NCCCCCCNCCCCCCN", "fluorescence, % of triamterene": "0.095% (inactive)"},
      {"smiles": "CSc1c(Cl)c(Cl)c(Cl)c(Cl)c1Cl", "fluorescence, % of triamterene": "0.0732% (inactive)"},
      {"smiles": "CC(=O)Oc1ccc(C2(c3ccc(OC(C)=O)cc3)Oc3ccccc3NC2=O)cc1", "fluorescence, % of triamterene": "-0.0701% [at 46 µM] (inactive)"},
      {"smiles": "Cc1cccc(Br)c1", "fluorescence, % of triamterene": "-0.0061% (inactive)"},
      {"smiles": "c1ccc(Sc2ccccc2)cc1", "fluorescence, % of triamterene": "-0.0576% (inactive)"},
      {"smiles": "CCCSS/C(CCO)=C(\\C)N(C=O)Cc1cnc(C)nc1N", "fluorescence, % of triamterene": "0.203% [at 46 µM] (inactive)"},
      {"smiles": "CC(COC(=O)c1ccccc1)OC(=O)c1ccccc1", "note": "(stereo not given)", "fluorescence, % of triamterene": "0.157% (inactive)"},
      {"smiles": "CCN(CC)CCOC(=O)C1(C2CCCCC2)CCCCC1", "fluorescence, % of triamterene": "0.105% [at 46 µM] (inactive)"},
      {"smiles": "C=CC(=O)OCCC#N", "fluorescence, % of triamterene": "-0.0178% (inactive)"},
      {"smiles": "CNC(=S)NN", "fluorescence, % of triamterene": "0.17% (inactive)"},
      {"smiles": "N[C@@H](CSSC[C@H](N)C(=O)O)C(=O)O", "fluorescence, % of triamterene": "-0.134% [at 46 µM] (inactive)"}
    ]}
  ]
}
